The source made the active and inactive calls. The calls were made as follows: active = hit-call score of the fitted dose curve at least 0.9, where 1 is the maximum; inactive = score below 0.9.

Read-out in the experiment: MicroRNA 122 (MIR122), gene 406906
Briefly: LTEA_HepaRG_MIR122: Life Technologies and Expression Analysis (LTEA) Assay for MicroRNA 122 (MIR122) using HepaRG (AID 2283516). To be noted: mRNA level, 48 h; actives raise or lower the signal. Here is the method:
LTEA_HepaRG is a cell based, multiplexed-readout assay that uses HepaRG, a human liver cell line, with measurements taken at 48 hours after chemical dosing on a 96-well plate.LTEA_HepaRG_MIR122 is one of 102 assay component(s) measured in the LTEA HepaRG cell culture assay. It is a marker of MicroRNA.Data from the assay component LTEA_HepaRG_MIR122 was analyzed into 1 endpoint. This assay endpoint, LTEA_HepaRG_MIR122, was analyzed with bidirectional fitting relative to DMSO as the negative control and baseline of activity. Using a type of inducible reporter, measures of mRNA induction for gain or loss-of-signal activity can be used to understand regulation of transcription factor activity. To generalize the intended target to other relatable targets, this assay endpoint is annotated to the microrna intended target family, where the subfamily is post-transcriptional regulation.
A total of 1060 chemcials from the ToxCast library were tested in eight-point concentration-response experiments. Cell culture and cytotoxicity assays were conducted at Thermo Fisher Scientific's Custom Services facility (Madison, WI). A single lot of human HepaRG cells (Thermo Fisher Scientific, Frederick, MD) was used for the cell culture experiments. 96-well format collagen type I coated plates of human HepaRG cells were prepared using established methods. Briefly, cryopreserved HepaRG cells were thawed, plated at a density of approximately 100,000 cells/well in HepaRG Thaw, Plate, and General Purpose media (HPRG770, Thermo Fisher Scientific), and incubated for 48 hours. 0.5% DMSO was selected as vehicle control to balance the requisite need of DMSO in HepaRG cultures to maintain differentiation (for example, baseline metabolism, proportions of hepatocytes vs. cholangiocytes), while enabling further hepatic receptor pathway activation (for example, PXR and CAR) in response to chemical exposure. 48 hours after plating, the culture medium was replaced with HepaRG Serum-Free Incudtion Media. Cells were exposed to each test chemical in duplicate and maintained in CO2 incubators for another 48 hours. Chemical plates were thawed to room temperature and 200x concentrations of treatment groups were prepared. 8-point conentration-reponse curves were made with the highest exposure at 100 uM, followed by half-log dilutions, all in 0.5% DMSO. Each test plate contained variouse controls, induction positive controls (1mM phenobarbital), cytotoxicity positive controls ([…] aflatoxin B1), vehicle controls (0.5% DMSO), and total lysis controls (0.5% DMSO). Cell morphology images were taken using an Essen IncuCyte FLR automated microscope, with six 96-well plates imaged in about 24 minutes. Images were captured and exported and JPEG files. Spent culture media was transfered to black-well plates for the LDH assay, and remaining media was sorted at -80 C for later use. Cells were treated with RLT buffer and frozen until shipped for gene expression analysis. Total RNA was isolated from the cell suspension in 75 uL of Buffer RLT (Qiagen, Germantown, MD 20874) by Quintiles/Expression Analysis (Durham, NC) using a custom isolation procedure. Total RNA from each plate well was transferred to a preamplification plate. Fluidigm's 96.96 Dynamic ArrayTM (Fluidigm, Amsterdam, the Netherlands) technology was used for gene expression analyses by quantitative reverse transcription polymerase chain reaction (qRT-PCR, performed by Quintiles/Expression Analysis, Durham, NC)89. Standard TaqManTM Assays (Applied Biosystems/ThermoFisher Scientific, Foster City, CA) were used to assess the expression of 93 genes selected based on their selectivity and sensitivity to important hepatic receptors known to be modulated by environmental chemicals; importance in human hepatocyte functionality; and hepatotoxicity. […]
Consider `CCC(C)c1ccccc1O` (stereo unspecified), for which the molecule was called inactive.

For the molecule `O=C(c1ccccc1)c1ccccc1`, the call was inactive.

As to `CN(C)CCOC(c1ccccc1)c1ccccc1`, the molecule was classed as inactive.

By AC50 is commonly meant the midpoint of the concentration-response curve, whichever way the signal moves. With `CS(=O)(=O)c1ccc([C@@H](CC2CCCC2)C(=O)Nc2cnccn2)cc1Cl`, the AC50 was 80.8 µM (active).

In the case of `N=C(N)c1ccc(OCCCCCOc2ccc(C(=N)N)cc2)cc1`, the AC50 was 3.63 µM (active).

As to `CCCCC=O`, the molecule was called inactive.

As to `CCCCc1oc2ccccc2c1C(=O)c1cc(I)c(OCCN(CC)CC)c(I)c1`, the AC50 is 70.4 µM (active).

Regarding `Cc1[nH]nc2c1N=C(c1ccccc1Cl)c1cc([N+](=O)[O-])ccc1N2`, the AC50 is 7.26 µM (active).

As to `CCCCC(CC)C(=O)O` (stereo unspecified), the molecule was called inactive.

For `O=C(CCCN1CCC(O)(c2ccc(Cl)cc2)CC1)c1ccc(F)cc1`, the molecule was classed as inactive.

Consider `CN(Cc1cnc2nc(N)nc(N)c2n1)c1ccc(C(=O)N[C@@H](CCC(=O)O)C(=O)O)cc1`, for which the result was inactive.

For the molecule `CCCCCCCCCCCCCCC`, the outcome was inactive.

Turning to `CC(=O)Nc1ccc(O)cc1`, the molecule was called inactive.

For the molecule `OCC(CO)(CBr)CBr`, the call was inactive.

Regarding `CCCCCCCCCCCCOS(=O)(=O)O`, the AC50 was 86.2 µM (active).

`O=C1NS(=O)(=O)c2ccccc21`: the outcome was inactive.

Source of the values: PubChem BioAssay (EPA / NIEHS).
